For 14 compounds, growth inhibition results are on record in PubChem BioAssay (NCI).

Molecules are shown by their SMILES. About 79,000 compounds went through this panel and 15% of them were active in at least one assay; those are over-represented in the sample as a whole. Values without a mark were called inactive. Active and inactive are the calls of the source. Rule as the data show it: active = growth inhibition above about 70%; inactive = the rest.

The test in a line: NCI Yeast Anticancer Drug Screen. Data for the mlh1 rad18 strain (AID 175). Conditions: S. cerevisiae mlh1 rad18 strain growth inhibition; at 50.0 µM (retest, dose inferred, filed as 5.0); active compounds read high. Put shortly: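 Read-out is yeast growth inhibition, calculated against vehicle-only controls. The compound was applied to a strain engineered with DNA damage repair alterations.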
Take `Cc1cc(C)c(O)c(C)c1.[Hg]`: the growth inhibition is 98% (active). As for `CC(O)C(=O)O.CC(O)C(=O)O.[Ni]` (centres undefined), the figure is 12%; as for `CC(=O)OC1C(=O)OCC23CCC4(C)OC4C2OC2CC(OC(=O)/C=C/C=C/C(=O)OCCC1C)C3(C)C21CO1` (centres undefined), 99% (active); as for `CN1C(=O)CC[C@@]2(C)C1=CC[C@H]1[C@@H]3CC[C@H](O)[C@@]3(C)CC[C@@H]12`, 52%. For `CC[C@H](C)c1occ2c(O)c(C(=O)O)c(=O)cc-2c1C`, the growth inhibition is 98% (active). With `O=[N+]([O-])[O][Tl]([c]1ccccc1)[c]1ccccc1`, the growth inhibition was 41%. Then `CCCC[CH2][Sn]([CH2]CCCC)[CH2]CCCC.CCCC[CH2][Sn]([CH2]CCCC)[CH2]CCCC`, with 100% (active); and `Nc1cc(Cl)ccc1C(=O)c1ccccc1Cl`, with 99% (active); and `CC(Br)CN1CCOCC1` (centres undefined), with 97% (active). Then `C(CCC[Te][Te]CCCCCCOC1CCCCO1)CCOC1CCCCO1` (centres undefined), with 30%.

Take `CN1CN(c2ccccc2)C2(CCN(C3Nc4ccccc4O3)CC2)C1=O` (centres undefined): the growth inhibition is 57%. Regarding `[CH3][Sn]([CH3])([Cl])[c]1cc[c]([Sn]([CH3])([CH3])[Cl])cc1`, the growth inhibition is 87% (active). Regarding `O=[C-]CCCCCC[C-]=O.[C-]#[O+].[C-]#[O+].[C-]#[O+].[C-]#[O+].[Fe+6].[Fe+6].[c-]1[c-][c-][cH-][c-]1.[c-]1[c-][c-][cH-][c-]1`, the growth inhibition is 98% (active).

Regarding `CCOC(=O)NC(=S)[S][Sb]([S]C(=S)NC(=O)OCC)[S]c1nc2ccc(N=Nc3ccc(NS(=O)(=O)c4ccc(NC(=O)C(N5CC5)(N5CC5)N5CC5)cc4)cc3)cc2s1`, the growth inhibition is 99% (active).
